# Laboratory results published in PubChem BioAssay (NCATS).
# Inconclusive results are not listed. Active and inactive are the calls of the source. Unless noted, the call rests on the fitted dose curve; in most records, active means well fitted curve in the direction sought with a large enough effect; inconclusive means small, poorly fitted or top-dose-only effect, or another doubt; inactive means no such curve, though single readings can be large; an effect the other way counts as inactive or inconclusive.
# How the values were obtained:
# [1] = biological target: Lysosomal acid glucosylceramidase (Homo sapiens) (UniProt P04062); assay: Glucocerebrosidase-p2 (AID 348; in the data active means potency below about 10 µM; further: potency means the concentration at half of the fitted maximal effect); conditions: purified GBA, blue fluorogenic substrate, 40 min
# Sequence of Lysosomal acid glucosylceramidase (Homo sapiens) (P04062 whole entry, looked up): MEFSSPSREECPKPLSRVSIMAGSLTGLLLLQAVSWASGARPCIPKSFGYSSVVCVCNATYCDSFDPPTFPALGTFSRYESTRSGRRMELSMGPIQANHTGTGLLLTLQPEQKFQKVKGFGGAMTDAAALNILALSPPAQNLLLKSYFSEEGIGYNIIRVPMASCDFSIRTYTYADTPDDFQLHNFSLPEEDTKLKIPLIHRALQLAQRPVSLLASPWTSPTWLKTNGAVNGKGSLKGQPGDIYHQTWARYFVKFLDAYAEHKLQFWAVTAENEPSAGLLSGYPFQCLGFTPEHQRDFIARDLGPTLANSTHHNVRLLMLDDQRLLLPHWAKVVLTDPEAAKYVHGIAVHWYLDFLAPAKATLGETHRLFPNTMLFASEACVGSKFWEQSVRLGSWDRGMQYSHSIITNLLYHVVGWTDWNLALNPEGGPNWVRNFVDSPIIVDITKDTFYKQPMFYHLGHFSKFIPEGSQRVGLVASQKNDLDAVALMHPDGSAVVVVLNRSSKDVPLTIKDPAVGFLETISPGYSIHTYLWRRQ
# Summary of the method: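 Compounds titrated from 0.6 nM upwards against 0.2 nM enzyme in pH 5.9 citric acid/KH2PO4, taurocholate, tween-20; blue fluorogenic substrate 80 uM, 40 min room temperature, stopped and read Ex 365/Em 440 for AC50.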
# [2] = AP1 Signaling Pathway (AID 357; active means well fitted curve in either direction with a large enough effect, not every such curve was filed as active; further: on the % scale 0 is the no-effect control and ±100 the full control effect); conditions: ME-180 AP-1-bla reporter, EGF-induced, beta-lactamase ratio, 5 h; at 7.69 µM (top of the series) unless noted
# Summary of the method: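 AP-1-bla ME-180 cells with beta-lactamase reporter under AP-1 response element, stimulated with EC50 EGF; compounds titrated, 5 hours at 37 degrees Celsius. CCF4 read at 460/530 nm ratio; positive and negative modulators judged by AC50.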
# [3] = biological target: Cytochrome P450 1A2 (Homo sapiens) (UniProt P05177); assay: p450-cyp1a2 (AID 410; calls by dose curve; further: potency means the concentration at half of the fitted maximal effect); conditions: recombinant CYP1A2, luciferin-ME demethylation, luminescence; series mostly up to 57 µM
# Summary of the method: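 Inhibition was calculated relative to 57 uM furafylline (full inhibition). The reaction used human CYP1A2 at 20nM with Luciferin-ME at its Km, 100uM, driven by an NADPH-regenerating system for 60 min at room temperature.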
# [4] = NFAT Signaling Pathway (AID 444; active means well fitted curve in either direction with a large enough effect, not every such curve was filed as active;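 further: carbachol stimulus at about its EC50 of 1 µM final; on the % scale 0 is the no-effect control and ±100 the full control effect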); conditions: Jurkat NFAT-bla M1, carbachol, beta-lactamase ratio, 5 h; at 7.69 µM (top of the series) unless noted
# Summary of the method: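 Jurkat cells with NFAT-driven β-lactamase reporter and co-expressed M1 receptor, stimulated with carbachol (final 1 uM, ~EC50), compound titration, 5 h at 37 °C. CCF4 loaded 1 h at RT; 460/530 nm ratio gave %activity and AC50.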
# [5] = Stat Signaling Pathway (AID 446; active means well fitted curve in either direction with a large enough effect, not every such curve was filed as active;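 further: ME-180 cervical cancer cells given 40 pM IL-6 alongside compound; SIE-controlled beta-lactamase reporter measured as 460/530 nm FRET emission ratio; on the % scale 0 is the no-effect control and ±100 the full control effect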); conditions: ME-180 (cervical carcinoma) SIE beta-lactamase reporter, IL-6 stimulated, 5 h; at 7.69 µM (top of the series) unless noted
# Summary of the method: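 IL-6/STAT signaling read in ME-180 cells via an SIE beta-lactamase reporter. Stimulus was 40 pM IL-6 (its AC50) for 5 hrs, so both activation and inhibition register.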
# [6] = biological target: Glucocorticoid receptor (Homo sapiens) (UniProt P04150); assay: GR-GFP Redistribution (AID 450;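 active means compounds whose dose series gives a full or clear partial fitted curve of increased nuclear translocation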; further: potency means the concentration at half of the fitted maximal effect); conditions: U2OS GR-GFP nuclear translocation, laser cytometry, 2 h
# Sequence of Glucocorticoid receptor (Homo sapiens) (P04150 whole entry, looked up, the tested form may be a part): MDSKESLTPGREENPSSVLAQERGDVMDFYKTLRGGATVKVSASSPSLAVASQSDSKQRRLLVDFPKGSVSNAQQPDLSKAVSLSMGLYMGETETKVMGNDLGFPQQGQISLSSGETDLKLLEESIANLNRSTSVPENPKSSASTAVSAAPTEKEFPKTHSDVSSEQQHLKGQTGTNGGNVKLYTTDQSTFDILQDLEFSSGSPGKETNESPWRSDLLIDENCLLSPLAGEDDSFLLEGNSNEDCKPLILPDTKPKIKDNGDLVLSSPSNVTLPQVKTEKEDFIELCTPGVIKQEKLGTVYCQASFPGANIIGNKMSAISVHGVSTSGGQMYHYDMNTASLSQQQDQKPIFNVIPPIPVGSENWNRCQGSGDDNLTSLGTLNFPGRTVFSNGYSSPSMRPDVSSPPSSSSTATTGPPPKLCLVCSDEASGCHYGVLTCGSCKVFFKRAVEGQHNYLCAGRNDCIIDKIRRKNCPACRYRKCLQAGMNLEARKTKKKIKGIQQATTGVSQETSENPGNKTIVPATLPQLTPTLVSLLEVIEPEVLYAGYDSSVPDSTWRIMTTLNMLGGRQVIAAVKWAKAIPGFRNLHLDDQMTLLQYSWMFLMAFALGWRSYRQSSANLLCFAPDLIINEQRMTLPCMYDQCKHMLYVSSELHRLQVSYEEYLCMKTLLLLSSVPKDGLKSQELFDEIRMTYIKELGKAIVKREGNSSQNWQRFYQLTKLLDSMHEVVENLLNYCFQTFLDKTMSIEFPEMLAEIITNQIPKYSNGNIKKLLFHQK
# [7] = biological target: Glucocorticoid receptor (Homo sapiens) (UniProt P04150); assay: GR-EFC Redistribution (AID 451; calls by dose curve; further: potency means the concentration at half of the fitted maximal effect); conditions: CHO-K1 GR-EFC translocation, beta-gal luminescence, 2 h
# Summary of the method: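 CHO-K1 cells expressing nuclear EA and GR-ED fragments of b-gal; compounds titrated up to 46 uM final, 2 h at 37 C. GR nuclear translocation read as complemented b-gal luminescence after 1 h RT detection.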
# [8] = biological target: Mitogen-activated protein kinase 10 (Mus musculus) (UniProt Q61831); assay: JNK3 AlphaScreen Assay (AID 530; active means well fitted curve in either direction with a large enough effect, not every such curve was filed as active;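 further: kinase came from lysate of stimulated human HepG2 cells; signal reports phosphorylation of biotinylated GST-cJun 1-79 at Ser73 with 10 µM ATP; on the % scale 0 is the no-effect control and ±100 the full control effect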); conditions: JNK3 lysate, c-Jun phosphorylation; series mostly up to 57.1 µM
# Summary of the method: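 qHTS format: compounds tested as titrations against IL-1beta/TNF-alpha-activated HepG2 lysate JNK3 with biotin-GST-cJun substrate and 10 uM ATP at room temperature. Loss of anti-phospho-cJun AlphaScreen signal indicates inhibition.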
# [9] = biological target: 3',5'-cyclic-AMP phosphodiesterase 4B (Homo sapiens) (UniProt Q07343); assay: qHTS Assay for Inhibitors of PDE-IV (AID 607; active means well fitted activation curve with a large enough effect in the main read-out, with a control signal flat, not every such curve was filed as active; further: % of control where 0% means no effect); conditions: HEK293 ACTOne CNG channel cells, membrane potential fluorescence; series mostly up to 22.9 µM
# Sequence of 3',5'-cyclic-AMP phosphodiesterase 4B (Homo sapiens) (Q07343 whole entry, looked up): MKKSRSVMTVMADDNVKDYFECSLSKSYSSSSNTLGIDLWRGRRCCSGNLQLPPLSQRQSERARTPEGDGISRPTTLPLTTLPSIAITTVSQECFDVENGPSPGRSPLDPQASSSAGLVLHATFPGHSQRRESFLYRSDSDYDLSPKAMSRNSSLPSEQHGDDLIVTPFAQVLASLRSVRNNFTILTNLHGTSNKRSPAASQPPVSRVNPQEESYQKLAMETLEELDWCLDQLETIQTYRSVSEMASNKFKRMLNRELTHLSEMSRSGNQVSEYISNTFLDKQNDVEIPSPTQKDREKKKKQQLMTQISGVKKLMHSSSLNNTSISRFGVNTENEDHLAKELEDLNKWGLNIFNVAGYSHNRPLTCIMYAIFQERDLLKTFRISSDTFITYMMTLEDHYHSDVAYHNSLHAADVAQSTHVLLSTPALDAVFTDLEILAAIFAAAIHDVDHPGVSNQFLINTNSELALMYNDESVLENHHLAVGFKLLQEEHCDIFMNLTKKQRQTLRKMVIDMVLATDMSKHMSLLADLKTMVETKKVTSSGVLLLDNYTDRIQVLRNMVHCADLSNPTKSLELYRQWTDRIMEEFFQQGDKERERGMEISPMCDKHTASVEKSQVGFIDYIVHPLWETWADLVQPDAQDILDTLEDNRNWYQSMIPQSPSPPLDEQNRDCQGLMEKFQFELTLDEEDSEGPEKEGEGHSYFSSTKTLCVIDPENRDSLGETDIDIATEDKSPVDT
# Summary of the method: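 Live HEK293 cells with a modified cyclic nucleotide-gated (CNG) channel report intracellular cAMP via membrane-potential dye fluorescence (ex 535/em 590 nm). Endogenous PDE-IV was targeted. Compounds were tested at up to 22.9 uM final; RO 20-1724 100 uM served as control.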
# [10] = biological target: Cytochrome P450 3A4 (Homo sapiens) (UniProt P08684); assay: qHTS Assay for Inhibitors and Substrates of Cytochrome P450 3A4 (AID 884); conditions: recombinant CYP3A4, Luciferin-PPXE luminescence; series mostly up to 57.1 µM; further: nearly all actives have a fitted effect of over 50% in size; further: potency means the concentration at half of the fitted maximal effect
# Sequence of Cytochrome P450 3A4 (Homo sapiens) (P08684 whole entry, looked up): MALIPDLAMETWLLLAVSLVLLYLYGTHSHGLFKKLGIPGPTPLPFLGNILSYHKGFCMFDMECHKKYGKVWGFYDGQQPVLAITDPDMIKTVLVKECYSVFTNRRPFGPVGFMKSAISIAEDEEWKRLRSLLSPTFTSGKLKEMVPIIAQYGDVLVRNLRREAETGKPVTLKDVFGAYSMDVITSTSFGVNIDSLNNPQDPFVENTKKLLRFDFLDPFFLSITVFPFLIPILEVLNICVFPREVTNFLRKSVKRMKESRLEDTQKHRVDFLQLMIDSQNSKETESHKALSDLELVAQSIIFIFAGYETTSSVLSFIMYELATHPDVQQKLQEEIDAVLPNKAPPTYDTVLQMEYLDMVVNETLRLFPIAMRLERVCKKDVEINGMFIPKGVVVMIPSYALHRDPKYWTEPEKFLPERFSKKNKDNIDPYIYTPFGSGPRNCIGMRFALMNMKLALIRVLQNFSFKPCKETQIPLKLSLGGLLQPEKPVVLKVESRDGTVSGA
# Summary of the method: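 20 nM human CYP3A4 with 25 uM Luciferin-PPXE (at KM) in 200 mM KPO4, preincubated 10 min with compound; NADPH regeneration started a 60 min RT reaction. Luciferin detected by luminescence, normalized to 57 uM ketoconazole as full inhibition.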
# [11] = qHTS Assay for Lipid Storage Modulators (AID 1519; calls by dose curve); conditions: Drosophila S3 cells, BODIPY lipid droplet/cell ratio, laser cytometry, cells loaded with oleic acid
# Summary of the method: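 Cells seeded at 5,000 per well were treated with compounds over a concentration series and loaded with oleic acid (400 uM, as added). Lipid droplet fluorescence (488 nm excitation, 500-530 nm channel) was read by laser-scanning cytometry and normalized to 20 uM Triacsin C.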
# [12] = biological target: Dual specificity protein kinase CLK4 (Homo sapiens) (UniProt Q9HAZ1); assay: qHTS Assay for Inhibitors of CDC-like Kinase 4 (Kinase-Glo Assay) (AID 1770); conditions: recombinant Clk4, Kinase-Glo ATP depletion luminescence; series mostly up to 66.7 µM; further: on the % scale 0 is the no-effect control and ±100 the full control effect; nearly all actives have a fitted effect of over 65% in size
# Sequence of Dual specificity protein kinase CLK4 (Homo sapiens) (Q9HAZ1 whole entry, looked up): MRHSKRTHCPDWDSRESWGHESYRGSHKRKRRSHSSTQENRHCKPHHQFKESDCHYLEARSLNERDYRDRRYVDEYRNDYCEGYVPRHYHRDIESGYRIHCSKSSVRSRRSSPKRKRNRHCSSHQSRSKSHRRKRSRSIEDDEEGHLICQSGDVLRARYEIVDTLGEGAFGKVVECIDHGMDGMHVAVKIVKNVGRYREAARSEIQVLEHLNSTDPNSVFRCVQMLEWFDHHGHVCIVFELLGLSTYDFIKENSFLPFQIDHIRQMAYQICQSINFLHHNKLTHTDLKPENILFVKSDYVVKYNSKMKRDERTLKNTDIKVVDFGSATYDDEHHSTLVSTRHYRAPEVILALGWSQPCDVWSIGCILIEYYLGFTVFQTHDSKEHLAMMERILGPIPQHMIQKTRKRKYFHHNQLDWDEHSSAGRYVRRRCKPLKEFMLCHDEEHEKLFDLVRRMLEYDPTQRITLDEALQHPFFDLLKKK
# Summary of the method: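 Clk4 25 nM, RS peptide 100 uM, ATP 1 uM, pH 7.5 Tris, 10 mM MgCl2, 2.5 mM DTT; 4.5 h RT; ATP depletion read by Kinase-Glo luminescence.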
# [13] = biological target: Dual specificity protein kinase CLK4 (Homo sapiens) (UniProt Q9HAZ1); assay: qHTS Assay for Inhibitors of CDC-like Kinase 4 (ADP-Glo Assay) (AID 1771); conditions: recombinant CLK4, ADP-Glo luminescence; series mostly up to 80 µM; further: on the % scale 0 is the no-effect control and ±100 the full control effect; nearly all actives have a fitted effect of over 70% in size
# Summary of the method: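 Kinase reaction: Clk4 at 25 nM, RS repeat peptide substrate at 100 uM, ATP at 1 uM, 1 hr, room temperature. Product ADP detected as luciferase signal via ADP-Glo.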
# [14] = biological target: Dual specificity protein kinase CLK4 (Homo sapiens) (UniProt Q9HAZ1); assay: qHTS Assay for Inhibitors of CDC-like Kinase 4 (ADP-FP Assay) (AID 1795); conditions: Transcreener ADP fluorescence polarization; series mostly up to 50 µM;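 further: recombinant human CLK4 phosphorylating RS repeat peptide at 1 µM ATP; on the % scale 0 is the no-effect control and ±100 the full control effect; nearly all actives have a fitted effect of over 60% in size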
# Summary of the method: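 Kinase activity was followed as ADP output, converted from fluorescence polarization with a calibration curve. Reactions ran one hour at low ATP (1 uM) with RS peptide substrate.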
# [15] = biological target: Ubiquitin carboxyl-terminal hydrolase 1 (Homo sapiens) (UniProt O94782); assay: Inhibitors of USP1/UAF1: Pilot qHTS (AID 504865); conditions: purified USP1/UAF1, Ub-rhodamine cleavage fluorescence; series mostly up to 54.9 µM;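 further: rhodamine fluorescence freed from ubiquitin-rhodamine substrate followed over time; top concentration of the series differs between compounds; on the % scale 0 is the no-effect control and ±100 the full control effect; nearly all actives have a fitted effect of over 35% in size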
# Sequence of Ubiquitin carboxyl-terminal hydrolase 1 (Homo sapiens) (O94782 whole entry, looked up): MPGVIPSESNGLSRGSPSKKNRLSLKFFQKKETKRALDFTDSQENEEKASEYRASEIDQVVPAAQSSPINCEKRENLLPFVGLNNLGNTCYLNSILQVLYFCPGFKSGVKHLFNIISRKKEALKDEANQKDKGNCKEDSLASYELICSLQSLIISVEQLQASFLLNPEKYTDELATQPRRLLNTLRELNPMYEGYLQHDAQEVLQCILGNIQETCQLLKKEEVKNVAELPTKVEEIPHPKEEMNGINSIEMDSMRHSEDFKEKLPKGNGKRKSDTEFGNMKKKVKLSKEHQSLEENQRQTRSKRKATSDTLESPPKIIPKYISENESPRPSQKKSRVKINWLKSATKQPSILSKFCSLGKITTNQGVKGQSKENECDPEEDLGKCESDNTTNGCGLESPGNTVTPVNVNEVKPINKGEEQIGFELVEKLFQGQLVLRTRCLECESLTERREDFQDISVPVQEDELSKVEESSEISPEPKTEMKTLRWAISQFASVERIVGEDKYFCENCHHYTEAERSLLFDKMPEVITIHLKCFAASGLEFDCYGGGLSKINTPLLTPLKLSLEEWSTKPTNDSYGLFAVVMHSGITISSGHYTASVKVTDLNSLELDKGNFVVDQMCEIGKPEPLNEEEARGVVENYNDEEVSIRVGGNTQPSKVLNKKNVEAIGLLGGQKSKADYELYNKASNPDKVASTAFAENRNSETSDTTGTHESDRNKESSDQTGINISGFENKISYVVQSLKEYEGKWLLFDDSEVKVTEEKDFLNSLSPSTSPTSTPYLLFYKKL
# Summary of the method: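 Enzyme-free wells gave the negative control, while test wells held 1nM USP1/UAF1 preincubated with compound for 15 min at room temperature. Ub-Rho at 150nM final started the reaction, and fluorescence at 480/540 nm was recorded kinetically.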
# [16] = biological target: Cytochrome P450 3A4 (Homo sapiens) (UniProt P08684); assay: qHTS Assay for Activators of Cytochrome P450 3A4 (AID 885); conditions: recombinant CYP3A4, Luciferin-PPXE luminescence, 60 min; series mostly up to 57.1 µM; further: nearly all actives have a fitted effect of over 65% in size
# Summary of the method: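 Quantitative HTS format: compounds preincubated with 20nM human CYP3A4 and Luciferin-PPXE substrate at KM, reaction started by NADPH regeneration, stopped after 60 min, luciferase luminescence read 20 min later.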
# [17] = Confirmation and Secondary Assay for Modulators of Hemoglobin Beta Chain Splicing at IVS2 654 locus (AID 910); conditions: HeLa EGFP-654 splicing reporter, GFP fluorescence, 48 h; series mostly up to 38.3 µM;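 further: HeLa cells stably carrying EGFP split by mutant beta-globin IVS2-654 intron; % of control where 0% means no effect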
# Summary of the method: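 HeLa cells stably expressing EGFP interrupted by β-globin IVS2-654 intron, seeded overnight in Opti-MEM/2% FCS, then treated 2 days at 37 °C. Restored splicing read as total peak GFP intensity per well by laser scanning cytometry (488 nm excitation, 500–520 nm emission); 500 nM antisense PNA as control.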
# [18] = Confirmation and Secondary Assay for Modulators of Hemoglobin Beta Chain Splicing at IVS2 705 locus (AID 930); conditions: HeLa EGFP-705 splicing reporter, GFP fluorescence, 48 h; series mostly up to 38.3 µM;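 further: HeLa cells stably expressing the EGFP-705 splicing reporter; GFP fluorescence per well restored by corrected splicing of the IVS2-705 intron in EGFP; % of control where 0% means no effect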
# Summary of the method: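 Fluorescence gain (488 nm laser, 500-520 nm PMT) reflects restored correct splicing of a mutant IVS2-705 intron inside EGFP in stably transfected HeLa cells after 2-day compound treatment.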
# [19] = biological target: Rap guanine nucleotide exchange factor 3 (Homo sapiens) (UniProt O95398); assay: Confirmatory qHTS for agonist of cAMP-regulated guanine nucleotide exchange factor 3 (EPAC1) (AID 1645881); conditions: EPAC1 Rap1B BODIPY-GDP exchange fluorescence; series mostly up to 154 µM;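 further: EPAC1 catalysed release of BODIPY-GDP from Rap1B seen as fluorescence loss; 100% = effect of cAMP agonist control; nearly all actives have a fitted effect of over 75% in size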
# Sequence of Rap guanine nucleotide exchange factor 3 (Homo sapiens) (O95398 whole entry, looked up): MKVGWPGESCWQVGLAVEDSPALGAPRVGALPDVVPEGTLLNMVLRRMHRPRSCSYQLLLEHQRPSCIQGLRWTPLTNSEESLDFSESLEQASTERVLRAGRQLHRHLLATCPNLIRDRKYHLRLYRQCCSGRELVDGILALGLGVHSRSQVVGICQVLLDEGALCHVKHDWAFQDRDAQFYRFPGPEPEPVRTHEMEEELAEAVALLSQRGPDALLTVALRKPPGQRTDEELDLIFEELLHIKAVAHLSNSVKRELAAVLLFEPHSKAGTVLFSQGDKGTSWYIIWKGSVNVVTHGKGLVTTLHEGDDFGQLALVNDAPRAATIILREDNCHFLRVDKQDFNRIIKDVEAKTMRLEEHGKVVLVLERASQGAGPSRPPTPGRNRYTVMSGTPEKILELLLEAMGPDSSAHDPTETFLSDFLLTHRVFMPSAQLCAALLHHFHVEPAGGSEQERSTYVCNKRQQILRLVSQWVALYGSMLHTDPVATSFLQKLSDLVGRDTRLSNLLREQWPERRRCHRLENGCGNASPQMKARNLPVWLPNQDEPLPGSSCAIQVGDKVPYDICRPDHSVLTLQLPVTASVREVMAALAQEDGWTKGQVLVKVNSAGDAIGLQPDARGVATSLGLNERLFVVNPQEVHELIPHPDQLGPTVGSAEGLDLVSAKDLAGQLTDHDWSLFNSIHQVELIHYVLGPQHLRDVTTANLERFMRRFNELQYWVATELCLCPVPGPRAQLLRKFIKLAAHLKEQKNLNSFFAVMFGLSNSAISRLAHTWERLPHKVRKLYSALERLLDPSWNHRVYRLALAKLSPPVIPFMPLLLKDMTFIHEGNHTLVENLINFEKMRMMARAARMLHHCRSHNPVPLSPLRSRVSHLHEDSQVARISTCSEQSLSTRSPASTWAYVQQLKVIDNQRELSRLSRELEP
# [20] = measured here: cell count channel max response
# [21] = measured here: lipid channel max response
smiles,measurement,setting,value
CN1CCN(c2ncc3nc(-c4ccc(F)cc4)c(=O)n(C4CC4)c3n2)CC1,Potency,[1],> 11.4 µM (inactive)
same,"activity change, negative = inhibition",[2],9.67% (inactive)
same,Potency,[3],12.6 µM (active)
same,"activity change, negative = inhibition",[4],24.4% (inactive)
same,"activity, negative = inhibition",[5],18.6% (inactive)
same,Potency,[6],> 9.22 µM (inactive)
same,Potency,[7],> 46 µM (inactive)
same,Potency,[8],inactive
same,Potency,[9],inactive
same,Potency,[10],inactive
same,"activity change, negative = inhibition",[11]; at 57.5 µM (top of the series),-0.731% (inactive)
same,max response,[11]; [20],7.24%
same,max response,[11]; [21],4.22%
same,Potency,[12],inactive
same,Potency,[13],inactive
same,Potency,[14],inactive
same,Potency,[15],inactive
COc1cc(O)c(C(=O)/C=C/c2ccc(OC)c(O)c2)c(OC)c1,Potency,[10],6.31 µM (active)
same,Potency,[16],inactive
same,Potency,[17],inactive
same,outcome,[18],inactive
same,"activity change, negative = inhibition",[11]; at 57.5 µM (top of the series),-24.7% (inactive)
same,max response,[11]; [20],-3.92%
same,max response,[11]; [21],-25.6%
same,Potency,[19],inactive
Nc1ncnc2c1ncn2[C@@H]1O[C@H](COP(=O)(O)OP(=O)(O)OP(=O)(O)OP(=O)(O)OC[C@@H]2O[C@H](n3cnc4c(N)ncnc43)[C@@H](O)[C@@H]2O)[C@H](O)[C@H]1O,"activity change, negative = inhibition",[11]; at 57.5 µM (top of the series),1.69% (inactive)
same,max response,[11]; [20],17%
same,max response,[11]; [21],19.7%
C[n+]1cccc(C(=O)[O-])c1,Potency,[10],inactive
same,Potency,[17],inactive
same,outcome,[18],inactive
same,"activity change, negative = inhibition",[11]; at 57.5 µM (top of the series),6.06% (inactive)
same,max response,[11]; [20],-1.12%
same,max response,[11]; [21],2.73%
same,Potency,[15],inactive
CC#C[C@]1(O)CC[C@H]2C3CCC4=CC(=O)CCC4=C3[C@@H](c3ccc(N(C)C)cc3)C[C@@]21C (some centres undefined),"activity change, negative = inhibition",[11]; at 57.5 µM (top of the series),0.852% (inactive)
same,max response,[11]; [20],-13.1%
same,max response,[11]; [21],-13.3%
Cc1cc(/C=C\c2ccc3cc(N(C)C)ccc3[n+]2C)c(C)n1-c1ccccc1,"activity change, negative = inhibition",[2],12.4% [at 17.2 µM] (inactive)
same,Potency,[6],> 20.6 µM (inactive)
same,Potency,[7],> 20.6 µM (inactive)
same,Potency,[9],inactive
same,"activity change, negative = inhibition",[11]; at 25.7 µM (top of the series),-5.56% (inactive)
same,max response,[11]; [20],-11.1%
same,max response,[11]; [21],-18.2%
COc1ccccc1CNc1ncncc1-c1ccccc1OC,Potency,[1],> 11.4 µM (inactive)
same,"activity change, negative = inhibition",[2],-8.41% (inactive)
same,"activity change, negative = inhibition",[4],-16.1% (inactive)
same,"activity, negative = inhibition",[5],-9.32% (inactive)
same,Potency,[6],> 46 µM (inactive)
same,Potency,[7],> 46 µM (inactive)
same,Potency,[8],inactive
same,Potency,[10],0.199 µM (active)
same,Potency,[16],inactive
same,"activity change, negative = inhibition",[11]; at 57.5 µM (top of the series),6.17% (inactive)
same,max response,[11]; [20],3.98%
same,max response,[11]; [21],9.74%
same,Potency,[15],inactive
same,Potency,[19],inactive
